The structures appear in SMILES notation. Active and inactive are the calls of the source.

This note sets out measurements from PubChem BioAssay.

Test [1] concerns Plasmodium falciparum Sir2 (PF13_0152, Sir2A). As to the kind of experiment: Plasmodium falciparum Sir2A binding compounds – biochemical, small-molecule microarray, 635 nm fluorescence, primary screen (AID 1098).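 Also: score merges spot fluorescence intensity with its signal-to-noise ratio.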 To be noted: fluorescence 635 nm, higher = more signal.
Test [2] in a line: probe aDKK1 binding to arrayed compounds – biochemical, biotinylated probe, 635/667 nm fluorescence, primary screen (AID 1099).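 Also: score merges 667nm spot fluorescence with signal to noise across triplicate slides.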 To be noted: small-molecule microarray, higher = more signal.
Test [3] in a line: probe aCHRDL2 binding to arrayed compounds – biochemical, biotinylated probe, 635/667 nm fluorescence, primary screen (AID 1100). The conditions noted are these: small-molecule microarray, higher = more signal.
The nature of test [4]: change in splice reporter luminescence, either direction, cell-based, HEK293, spliceosome inhibition project, primary screen (AID 1101).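 Also: HEK293 cells carrying a splicing-competent luciferase reporter gene; test concentration not given here.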 To be noted: HEK293 splicing luciferase reporter, 24 h, higher = more signal, called active from +8 up or from −8 down. On the technique in general: A reporter such as luciferase makes a cellular process visible.
Test [5] concerns the target Fibroblast growth factor 10 (Homo sapiens) (UniProt O15520). Briefly: compounds binding fibroblast growth factor 10 – biochemical, small-molecule microarray, 635 nm fluorescence, primary screen (AID 1102). To be noted: FGF10 binding, fluorescence 635 nm, higher = more signal.
Test [6] deals with glycogen synthase kinase-3 (GSK3A per assay name; protocol says GSK3B). Briefly: compounds binding glycogen synthase kinase-3 – biochemical, small-molecule microarray, 635 nm fluorescence, GSK3A, primary screen (AID 1103). Also: the record names both GSK3A and GSK3B. The conditions noted are these: fluorescence 635 nm, higher = more signal.
The target in test [7] is Epidermal growth factor receptor (Homo sapiens) (UniProt P00533). As to the kind of experiment: compounds binding epidermal growth factor receptor – biochemical, small-molecule microarray, 635 nm fluorescence, primary screen (AID 1104).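 Also: score merges 667 nm emission intensity with spot signal to noise over triplicate slides.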 To be noted: EGFR binding, higher = more signal.
The target in test [8] is Follistatin-related protein 3 (Homo sapiens) (UniProt O95633). Briefly: compounds binding follistatin-related protein 3 – biochemical, small-molecule microarray, 635 nm fluorescence, primary screen (AID 1105).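 Also: score merges emission near 667 nm and signal to noise per printed spot across three slides.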 The conditions noted are these: FSTL3 binding, higher = more signal.
Test [9] has as its target Dickkopf-related protein 1 (Homo sapiens) (UniProt O94907). As to the kind of experiment: small molecules binding DKK1 protein – biochemical, small-molecule microarray, 635 nm fluorescence scan, primary screen (AID 1106).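 Also: score merges emission near 667 nm with signal to noise over three replicate slides.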 To be noted: higher = more signal.
Test [10] concerns Inhibin beta A chain (activin A). As to the kind of experiment: small molecules binding activin A – biochemical, small-molecule microarray, 635 nm fluorescence scan, primary screen (AID 1107).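 Also: mouse activin A protein probed at 4.33 µg/mL on printed slides; score merges bound-protein fluorescence near 667 nm with spot signal-to-noise.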 To be noted: INHBA, higher = more signal.
Test [11] relates to Human papillomavirus type 1a protein E7 (residues 44-93). As to the kind of experiment: small molecules binding HPV E7 44-93 – biochemical, small-molecule microarray, residues 44-93, 635 nm fluorescence, primary screen (AID 1108).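 Also: E7 fragment applied at 1 µg/mL in TBST for 1 h at 4 C; score combines spot fluorescence with its signal to noise ratio.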 The conditions noted are these: fluorescence 635 nm, higher = more signal.
Test [12] is described as follows: hepatitis C replication reporter changes, two-sided – Huh7 cells, luciferase reporter, HCV replication inhibitor project, primary screen (AID 1109).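 Also: huh7 hepatoma cells harbouring a luciferase neomycin HCV replicon reporter; luciferase luminescence as measure of HCV replicon replication; test concentration not given here.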 To be noted: Huh7 HCV replicon luciferase reporter, 48 h; higher = more signal.
Test [13] addresses Left-right determination factor 2 (Homo sapiens) (UniProt O00292). As to the kind of experiment: small molecules binding LEFTY2 protein – biochemical, small-molecule microarray, 635 nm fluorescence scan, primary screen (AID 1110). The conditions noted are these: higher = more signal.
Test [14] concerns the target Calmodulin-1 (Homo sapiens) (UniProt P0DP23). Briefly: small molecules binding calmodulin-1 with EGTA – biochemical, small-molecule microarray, Cy5-labelled CALM1, profiling panel (AID 1111).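 Also: labelled calmodulin applied in Tris saline Tween buffer holding calcium plus EGTA and DTT.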 To be noted: Cy5-CALM1 binding fluorescence, higher = more signal.
The target is the same in test [15]. As to the kind of experiment: small molecules binding Ca-loaded calmodulin-1 – biochemical, small-molecule microarray, Cy5-labelled CALM1, plus calcium, artefact control for SMM control-protein annotation, profiling panel (AID 1112).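 Also: score merges spot fluorescence with signal to noise from triplicate slides.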 To be noted: Cy5-CALM1 binding fluorescence, higher = more signal.
Test [16] can be described thus: probe aWnt5a binding to arrayed compounds – biochemical, biotinylated probe, 635/667 nm fluorescence, primary screen (AID 1113).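 Also: score merges 667 nm fluorescence intensity with signal-to-noise per printed feature.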 The conditions noted are these: small-molecule microarray, higher = more signal.
A short description of test [17]: probe aShh binding to arrayed compounds – biochemical, biotinylated probe, 635/667 nm fluorescence, primary screen (AID 1114).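 Also: probe is biotin-labelled aShh protein from a stem cell growth factor screen; measures binding of labelled protein to compounds printed on the slide; score merges feature fluorescence at 667 nm with signal-to-noise.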 To be noted: small-molecule microarray, higher = more signal.
The nature of test [18]: probe aNog binding to arrayed compounds – biochemical, biotinylated probe, 635/667 nm fluorescence, primary screen (AID 1115).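 Also: probe is biotinylated aNog protein used at 0.15 µg/mL for 1 h at 4 C; z-score combines 667 nm fluorescence of each spot with its signal to noise.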 To be noted: small-molecule microarray, higher = more signal.
In test [19] the target is Torsin-1A-interacting protein 1 (Homo sapiens) (UniProt Q5JTV8). As to the kind of experiment: compound microarray binding of lysate hLAP1 – cell lysate, small-molecule microarray, COS7 lysate, 635/667 nm fluorescence, primary screen (AID 1116). The conditions noted are these: 635 nm fluorescence, higher = more signal.
In test [20] the target is Alpha-bungarotoxin (Bungarus multicinctus) (UniProt P60615). Briefly: compounds binding labelled alpha-BTX control protein – biochemical, small-molecule microarray, Alexa647 label, 635/667 nm fluorescence, artefact control for SMM control protein annotation, profiling panel (AID 1117). To be noted: alpha-BTX-A647 binding fluorescence, higher = more signal.
Alpha-bungarotoxin (Bungarus multicinctus), sequence (P60615 whole entry, looked up): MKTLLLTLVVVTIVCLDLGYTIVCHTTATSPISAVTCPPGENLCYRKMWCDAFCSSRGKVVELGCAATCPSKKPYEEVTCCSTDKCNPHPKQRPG

Torsin-1A-interacting protein 1 (Homo sapiens), sequence (Q5JTV8 whole entry, looked up): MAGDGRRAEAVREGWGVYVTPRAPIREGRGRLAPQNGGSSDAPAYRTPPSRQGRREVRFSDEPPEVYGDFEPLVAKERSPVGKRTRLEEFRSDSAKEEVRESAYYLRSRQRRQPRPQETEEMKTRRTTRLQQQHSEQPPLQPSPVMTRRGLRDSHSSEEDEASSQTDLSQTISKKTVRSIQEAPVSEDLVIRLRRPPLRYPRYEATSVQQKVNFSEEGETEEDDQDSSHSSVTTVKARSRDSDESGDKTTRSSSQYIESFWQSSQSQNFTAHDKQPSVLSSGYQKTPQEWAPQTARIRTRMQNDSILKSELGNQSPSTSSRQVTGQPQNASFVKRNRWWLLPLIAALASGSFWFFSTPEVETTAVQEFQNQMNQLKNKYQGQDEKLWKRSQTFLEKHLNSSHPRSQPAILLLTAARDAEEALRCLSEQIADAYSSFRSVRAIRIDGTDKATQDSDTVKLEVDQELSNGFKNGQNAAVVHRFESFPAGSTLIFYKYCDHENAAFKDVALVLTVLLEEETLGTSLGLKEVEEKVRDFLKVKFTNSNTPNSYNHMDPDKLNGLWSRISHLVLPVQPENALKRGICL
Left-right determination factor 2 (Homo sapiens), sequence (O00292 whole entry, looked up): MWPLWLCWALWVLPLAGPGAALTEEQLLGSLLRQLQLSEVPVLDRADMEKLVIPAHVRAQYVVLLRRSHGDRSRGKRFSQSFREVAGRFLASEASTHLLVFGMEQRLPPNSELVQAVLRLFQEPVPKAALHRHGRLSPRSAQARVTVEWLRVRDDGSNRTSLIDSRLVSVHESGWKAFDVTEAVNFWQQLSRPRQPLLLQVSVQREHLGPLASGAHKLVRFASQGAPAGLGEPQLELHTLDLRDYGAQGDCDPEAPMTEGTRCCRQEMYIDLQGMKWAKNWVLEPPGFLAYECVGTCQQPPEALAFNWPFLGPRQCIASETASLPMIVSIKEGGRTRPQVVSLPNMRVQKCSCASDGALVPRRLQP
Dickkopf-related protein 1 (Homo sapiens), sequence (O94907 whole entry, looked up): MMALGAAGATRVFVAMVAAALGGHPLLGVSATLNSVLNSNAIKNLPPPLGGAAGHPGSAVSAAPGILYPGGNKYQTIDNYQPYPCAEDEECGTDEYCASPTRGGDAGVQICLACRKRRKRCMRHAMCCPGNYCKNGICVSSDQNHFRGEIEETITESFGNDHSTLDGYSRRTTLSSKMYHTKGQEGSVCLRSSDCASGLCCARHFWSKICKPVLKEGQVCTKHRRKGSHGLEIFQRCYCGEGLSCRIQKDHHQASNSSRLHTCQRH
Follistatin-related protein 3 (Homo sapiens), sequence (O95633 whole entry, looked up): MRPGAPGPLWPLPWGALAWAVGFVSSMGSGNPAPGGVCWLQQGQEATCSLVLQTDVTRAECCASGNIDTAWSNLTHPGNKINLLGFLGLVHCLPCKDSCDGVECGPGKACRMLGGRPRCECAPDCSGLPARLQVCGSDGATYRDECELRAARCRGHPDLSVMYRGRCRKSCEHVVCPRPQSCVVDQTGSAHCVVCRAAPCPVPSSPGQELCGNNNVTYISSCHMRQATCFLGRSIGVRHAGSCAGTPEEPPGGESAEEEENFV
Epidermal growth factor receptor (Homo sapiens), sequence (P00533 whole entry, looked up): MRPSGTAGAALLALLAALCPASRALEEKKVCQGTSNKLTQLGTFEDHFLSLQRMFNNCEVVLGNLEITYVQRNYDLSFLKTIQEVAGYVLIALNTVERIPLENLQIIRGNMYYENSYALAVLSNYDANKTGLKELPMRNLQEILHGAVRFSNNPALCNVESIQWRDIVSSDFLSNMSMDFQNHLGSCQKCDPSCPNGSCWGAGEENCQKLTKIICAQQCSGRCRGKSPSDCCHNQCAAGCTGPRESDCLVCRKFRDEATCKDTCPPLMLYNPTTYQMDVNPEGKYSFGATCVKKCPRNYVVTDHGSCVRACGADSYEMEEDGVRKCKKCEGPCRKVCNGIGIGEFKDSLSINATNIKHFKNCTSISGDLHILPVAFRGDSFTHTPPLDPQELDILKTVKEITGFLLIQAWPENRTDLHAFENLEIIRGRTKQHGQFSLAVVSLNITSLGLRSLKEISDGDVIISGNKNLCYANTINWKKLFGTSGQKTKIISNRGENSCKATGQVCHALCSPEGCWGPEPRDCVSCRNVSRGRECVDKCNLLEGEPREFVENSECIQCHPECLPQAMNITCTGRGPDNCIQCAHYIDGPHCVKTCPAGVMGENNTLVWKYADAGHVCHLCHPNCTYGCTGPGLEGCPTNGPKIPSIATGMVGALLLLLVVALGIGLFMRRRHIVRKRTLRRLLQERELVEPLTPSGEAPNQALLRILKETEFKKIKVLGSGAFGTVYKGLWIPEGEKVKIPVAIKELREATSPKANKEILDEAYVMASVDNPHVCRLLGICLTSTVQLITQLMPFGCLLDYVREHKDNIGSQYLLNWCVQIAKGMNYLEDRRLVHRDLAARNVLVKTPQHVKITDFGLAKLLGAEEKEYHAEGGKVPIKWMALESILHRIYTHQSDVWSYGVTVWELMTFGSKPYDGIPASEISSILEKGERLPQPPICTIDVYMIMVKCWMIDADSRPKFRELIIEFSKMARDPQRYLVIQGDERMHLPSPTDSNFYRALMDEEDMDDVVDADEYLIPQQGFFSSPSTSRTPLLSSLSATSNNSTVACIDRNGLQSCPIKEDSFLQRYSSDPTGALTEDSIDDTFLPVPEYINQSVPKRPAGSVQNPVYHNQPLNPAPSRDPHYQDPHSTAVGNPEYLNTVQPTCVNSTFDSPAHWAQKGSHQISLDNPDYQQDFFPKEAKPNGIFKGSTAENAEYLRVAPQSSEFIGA
Fibroblast growth factor 10 (Homo sapiens), sequence (O15520 whole entry, looked up): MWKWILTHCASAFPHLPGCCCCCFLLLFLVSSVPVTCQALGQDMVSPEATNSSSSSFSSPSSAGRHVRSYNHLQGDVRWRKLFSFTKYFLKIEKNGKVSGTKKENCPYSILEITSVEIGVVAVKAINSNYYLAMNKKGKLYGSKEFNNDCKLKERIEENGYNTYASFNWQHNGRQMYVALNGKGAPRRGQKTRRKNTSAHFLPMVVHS

Take `CC(C)(C)OC(=O)CC[C@@]1(C(=O)N2CCOCC2)N=C(c2ccc(OCCCO)cc2)O[C@@H]1c1ccccc1N=[N+]=[N-]`: the composite z-score in test [1] was 1.3; in test [2] it was 0.981; in test [3], 1.04; in test [5], 1.33; in test [6], 0.451; in test [7], 0.295. Further, the composite z-score turned out to be 1.13 in test [8]; 0.458 in test [9]; 1.03 in test [10]; 1.48 in test [11]; 0.395 in [13]; 1.56 in test [14]. The composite z-score in test [15] amounted to 0.642; in test [16], 0.115; in test [17], 0.558; in test [18] it was 0.45; in [19], 1.6; in test [20], 2.41. Moreover, the z-score in test [4] was -1.07 (inactive); in [12] it was 0.623.
Take `C=CCOC(=O)[C@@H]1[C@H]2C(=O)O[C@H](c3ccccc3)[C@H](c3ccccc3)N2[C@H](c2ccc(OCCOC(=O)[C@H]3C[C@H]4C(=O)N[C@@H](Cc5ccccc5)C(=O)N4[C@H]3c3ccc(O)cc3)cc2)[C@@]12C(=O)Nc1ccc(I)cc12`: the composite z-score in [1] came to 1.54; in test [2], 0.232; in test [3], 0.163; in test [5] it was 1.22; in test [6] it was 1.33; in [7] it was 0.906. In addition, the composite z-score in test [8] was 1.29; in [9], 1.26; in test [10] it was -0.418; in test [11], 1.06; in test [13], 0.866; in [14] it was -0.0584. Besides, the composite z-score in test [15] was -1.26; in [16], -0.135; in test [17], 0.302; in test [18], 0.116; in test [19], 1.03; in test [20] it was 1.66. Further, the results for the z-score in test [4] and in [12] were 0.00712 (inactive) and -2.78, respectively.
On to `CC(C)NC(=O)[C@@H]1c2ccccc2C(=O)N(C2CCCCC2)[C@H]1c1ccc(CO)cc1`, for which the composite z-score in test [1] was determined as 0.576; in test [2] it was 0.678; in test [3], 0.919; in test [5], 0.902; in test [6], 0.889; in [7] it was 0.101. Further, the composite z-score is 0.28 in [8]; -0.161 in [9]; 0.445 in [10]; 1.13 in test [11]; 0.0474 in [13]; 0.166 in test [14]. Also, the composite z-score in [15] was 0.808; in test [16] it was 0.0279; in test [17], -0.195; in test [18], 0.342; in test [19], 0.416; in test [20] it was 1.01. Besides, the z-score in test [4] is 0.0672 (inactive); in test [12], -1.48.
`O=c1cccc(-c2ccccc2)o1`: the composite z-score in test [1] is 0.906; in test [2], -0.196; in test [3], -0.186; in test [5], 0.421; in test [6], 0.211; in test [7], -0.648. Moreover, the composite z-score was -0.337 in test [8]; -0.1 in [9]; 1.4 in test [10]; -0.815 in test [11]; -0.491 in test [13]; -0.604 in [14]. For the same compound, the composite z-score in test [15] is -0.108; in test [16] it was -0.0863; in [17], 0.0141; in test [18], -0.295; in test [19], -0.0971; in [20], -0.0278. Also, the z-score in test [4] was 0.92 (inactive); in [12], -0.144.
Turning to `C=CCOC(=O)[C@@H]1[C@H]2C(=O)O[C@H](c3ccccc3)[C@H](c3ccccc3)N2[C@H](c2ccc(OCCOC(=O)[C@H]3C[C@H]4C(=O)N[C@@H](CCCC[N+](C)(C)C)C(=O)N4[C@H]3c3cccc(OCCO)c3)cc2)[C@@]12C(=O)Nc1ccc(I)cc12`, the composite z-score is 1.53 in [1]; 0.135 in test [2]; -0.0036 in [3]; 1.21 in test [5]; 1.29 in [6]; 1.32 in [7]. For the same compound, the composite z-score turned out to be 1.43 in test [8]; 1.7 in test [9]; 0.538 in test [10]; 1.14 in test [11]; 1.08 in [13]; 0.38 in test [14]. Also, the composite z-score is -0.0134 in test [15]; -0.091 in [16]; -0.153 in test [17]; -0.033 in test [18]; 0.896 in test [19]; 0.642 in test [20]. Moreover, the z-score was -0.241 (inactive) in test [4] and -1.29 in test [12].
For `COCC1C2CC[C@H]3C(OCc4ccc(F)cc4C(F)(F)F)OC[C@]4(C)[C@H]3C2=C(CN4C(=O)OC(C)(C)C)[C@H](C)C1COC` (stereo not given in full), the composite z-score turned out to be 1.45 in test [1]; 1.04 in test [2]; 1.23 in test [3]; 0.189 in [5]; 0.366 in test [6]; 0.0761 in test [7]. Further, the composite z-score in test [8] was 0.45; in [9], 0.202; in test [10] it was 0.939; in test [11], 1.37; in test [13], -0.13; in test [14], 2.61. Besides, the composite z-score in test [15] was found to be 1.37; in test [16] it was 0.0017; in test [17] it was 0.177; in test [18], 2.19; in test [19] it was 1.56; in [20] it was 0.9. Besides, the z-score in [4] is -0.625 (inactive); in [12] it was -0.386.
